# The list is not random: actives were taken first. Their share in the collection is about 1.6%.
# KCNQ2 inh = KCNQ2 (rat) channel inhibition | 310,000 compounds, 1.1% hits | CHO-K1 KCNQ2, FluxOR thallium flux, 20 min; active compounds read low | O88943 | B-score at 10 µM;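 active = fluorescence ratio B-score at most minus 3 library SDs, with starting brightness B-score within 2 library SDs, cut at about -5.5 in these data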
# Target sequence (O88943 whole entry, looked up): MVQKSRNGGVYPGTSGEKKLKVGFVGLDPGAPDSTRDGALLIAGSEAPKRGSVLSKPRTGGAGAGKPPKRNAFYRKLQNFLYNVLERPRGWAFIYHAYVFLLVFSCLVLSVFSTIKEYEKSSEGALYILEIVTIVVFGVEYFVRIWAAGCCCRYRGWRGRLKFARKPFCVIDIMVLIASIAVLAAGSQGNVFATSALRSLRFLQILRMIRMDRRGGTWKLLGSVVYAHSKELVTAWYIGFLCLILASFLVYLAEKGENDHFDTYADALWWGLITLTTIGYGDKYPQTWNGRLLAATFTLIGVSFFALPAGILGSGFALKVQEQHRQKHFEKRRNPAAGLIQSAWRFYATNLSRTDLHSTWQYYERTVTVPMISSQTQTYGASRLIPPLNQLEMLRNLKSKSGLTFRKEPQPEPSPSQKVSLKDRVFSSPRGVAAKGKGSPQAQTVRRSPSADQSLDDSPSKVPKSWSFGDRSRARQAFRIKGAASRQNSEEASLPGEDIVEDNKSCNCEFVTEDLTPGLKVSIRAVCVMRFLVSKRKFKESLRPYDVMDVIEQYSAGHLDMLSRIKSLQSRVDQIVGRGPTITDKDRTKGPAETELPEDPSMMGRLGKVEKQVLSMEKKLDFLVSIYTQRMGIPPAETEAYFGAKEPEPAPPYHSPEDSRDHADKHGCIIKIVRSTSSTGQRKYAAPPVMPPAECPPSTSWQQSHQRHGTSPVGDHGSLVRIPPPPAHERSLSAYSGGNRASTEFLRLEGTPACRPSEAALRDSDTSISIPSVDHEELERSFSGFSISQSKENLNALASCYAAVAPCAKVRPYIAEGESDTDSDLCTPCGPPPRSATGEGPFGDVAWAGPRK
# KCNQ2 enhance = potentiators of rat KCNQ2 potassium channel; 310,000 compounds, 0.54% hits; B-score at 10 µM; O88943; CHO-K1 KCNQ2, FluxOR thallium flux fluorescence; active compounds read high;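 active = fluorescence ratio B-score at least 3 SD of library B-scores, with initial fluorescence B-score within 3 of them, cut at about 5.3 in these data; same plate scores as AID 2156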;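 note: B-score of peak minus minimum over baseline fluorescence ratio after K+ and Tl+ stimulus; positive B-score means potentiation of KCNQ2 with more thallium influx and brighter signal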
# Numbers stand for hits; . = inactive; / = no result given.
SMILES,KCNQ2 inh,KCNQ2 enhance
CC(C)CC(C(=O)N1CCc2ccccc2C1)N1C(=O)c2ccccc2C1=O (configuration not stated),-6.53,.
COC(=O)c1ccc(/C=N/N2CCN(Cc3ccccc3Cl)CC2)cc1,.,/
CCCc1cc(=O)oc2cc(OCC(=O)N3CCN(C(=O)C4COc5ccccc5O4)CC3)ccc12 (configuration not stated),.,/
CC(C)c1ccc(NC2CCCN(C(=O)c3ccsc3)C2)cc1 (configuration not stated),.,/
O=C(Cn1c(=O)n(Cc2ccco2)c(=O)c2c3c(sc21)CCCCC3)c1ccccc1,-5.7,.
O=C(O)/C=C/c1cccc(OCc2ccccc2)c1,.,.
CC1(C)N=C(N)N=C(N)N1c1ccc(Oc2ccc(Cl)cc2)c(Cl)c1,.,.
Cc1ccc(OCC(=O)Oc2cccc(C)c2C)cc1,.,.
Oc1ccc(N=Nc2cccc(Cl)c2)cc1C=Nc1ccc(N2CCOCC2)cc1,.,.
Cc1cccc(N2CCN(C(=O)CCC(=O)N3CC(C)Oc4ccccc43)CC2)c1C (configuration not stated),-5.88,.
CC#C[C@]1(O)CC[C@H]2[C@@H]3CCC4=CC(=O)CCC4=C3[C@@H](c3ccc(N(C)C)cc3)C[C@@]21C,-5.92,.
Cc1nn(C(C)(C)C)c(OC(=O)c2ccco2)c1Sc1ccccc1,-6.1,.
COc1ccc(Nc2ncnc3ccccc23)cc1,.,.
COc1ccc(CNC(=O)CN(C)Cc2ccc(C(C)(C)C)cc2)cc1,.,/
O=C(NCc1ccccc1)c1ccc(-c2ccccc2F)o1,.,/
CC(=O)NNC(=S)NC(=O)C(c1ccccc1)c1ccccc1,.,/
CC1(C)C(=S)N(Cc2ccccc2)c2ccccc21,-6.6,.
CCc1ccc2oc(C(=O)NCC(c3ccc(OC)cc3)N3CCCCC3)c(C)c2c1 (configuration not stated),-7.1,.
CCOC(=O)c1c(-c2ccc(-c3ccccc3)cc2)csc1NC(=O)CCN1CCOCC1,.,.
Cc1ccc2c(c1)N(C(=O)CCC(=O)N1CCN(c3ccccc3)CC1)CCO2,.,.
CCOC(=O)c1ccc(N2CCN(c3ccc(F)cc3)CC2)c(NC(=O)Nc2cccc(OC)c2)c1,.,/
Cc1noc(C)c1COc1ccc(C(=O)OCc2nnc(-c3ccc(Cl)cc3)o2)cc1,-7.6,.
CCN1C(C(=O)Nc2cc(C)on2)=C(O)c2ccccc2S1(=O)=O,.,.
O=C1/C(=C/c2cccc3ccccc23)CCCc2ccccc21,-6.64,.
O=C(NNC(=O)c1cc(-c2cccc(Br)c2)nc2ccccc12)c1csc(N2CCOCC2)n1,.,/
SMILES,KCNQ2 inh,KCNQ2 enhance
CCN=c1scc(-c2ccc(F)cc2)n1/N=C/c1ccccn1,.,.
CC(C)Cn1c2c(c(O)c(C(=O)Nn3c(Cc4ccccc4)nc4ccccc4c3=O)c1=O)CCCC2,-6.3,.
CCc1cc(SC#N)cc(C)c1NC(=O)CCl,.,10.9
C/C(=N\Nc1nc(C)c(C)s1)c1ccc([N+](=O)[O-])cc1,.,5.4
COc1ccc(C(CNC(=O)c2oc3ccc(OC)cc3c2C)N2CCCC2)cc1 (configuration not stated),.,/
CCCCCN1CC(=O)N2Cc3[nH]c4ccccc4c3C[C@H]2C1=O,.,/
CCOC(=O)Cn1c(S(=O)(=O)Cc2ccccc2)nc2ccccc21,.,.
CN1C(C(=O)c2ccccc2)=C(N)c2ccccc2S1(=O)=O,.,/
Cc1c(C(=O)NN2CCCCC2)nn(-c2ccc(Cl)cc2Cl)c1-c1ccc(I)cc1,-9.92,.
Cc1ccc(C)c(N(CC(=O)Nc2ccccc2C(=O)NCc2ccco2)S(=O)(=O)c2ccccc2)c1,.,/
N#Cc1nc(COc2ccc(Cl)cc2Cl)oc1N1CCN(c2ccccc2)CC1,-7.7,.
CC(SC1=Nc2ccccc2C2CC=NN12)C(=O)NC1(C#N)CCCCC1 (configuration not stated),-8.7,.
CC(OC(=O)C1CCN(c2ccc(C(F)(F)F)cn2)CC1)C(=O)c1ccccc1 (configuration not stated),.,/
CC(C(=O)NC1CCCC1)N(C(=O)c1ccc(-c2ccccc2)[nH]1)c1ccccc1F (configuration not stated),-6.5,.
COc1ccc(OC)c(-c2cc(C(=O)Nc3cccc(Cl)c3)no2)c1,-7.45,.
COc1ccc(-n2cc(CNCCc3cscn3)c(-c3ccccc3Cl)n2)cc1,.,/
COC(=O)c1ccc2c(=O)n(CCN3CCOCC3)c(SCC(=O)Nc3ccccc3Cl)nc2c1,-6.2,.
Cc1ccc(S(=O)(=O)N(CCC(=O)O)Cc2ccc(Cl)cc2)cc1,.,.
Fc1ccc(NC(=S)Nc2nccs2)cc1,.,7.3
O=C(O)CCN1C(=O)c2ccc(NC(=O)C(c3ccccc3)c3ccccc3)cc2C1=O,.,.
Cc1c(Cl)cccc1NC(=O)CNc1cccc(C(F)(F)F)c1,-6,.
CC(=O)c1ccc(-c2cccc(-c3nc4ccccn4c3NC3CCCCC3)c2)cc1,-5.8,.
Cc1ccc(-c2oc3ccccc3c(=O)c2OCC(=O)O)cc1,.,/
CCOC(=O)c1cc(C)sc1NC(=O)C(c1ccccc1)c1ccccc1,-6,.
COc1ccc(-c2nc(CS(=O)CC(=O)NC3CCCc4ccccc43)c(C)o2)cc1OC (configuration not stated),.,/
SMILES,KCNQ2 inh,KCNQ2 enhance
COc1cc(C(C)=O)ccc1OC(=O)c1cc2cccc(OC)c2oc1=O,.,.
Cc1nc(N2CCCCC2)c2c(-c3cccs3)csc2n1,-8.24,.
CCOC(=O)N1CCN(C(=O)Cc2ccccc2OC)CC1,.,.
Cn1c(SCc2ccccc2Cl)nc2ccccc21,.,/
COc1cc(/C=C(/NC(=O)c2ccccc2)C(=O)Nc2ccccc2)c([N+](=O)[O-])cc1OC,-6.64,.
CCn1c(CC(=O)Nc2ccc(C)cc2)n[nH]c1=S,.,.
Cc1ccccc1C(=O)NNC(=S)NC(=O)c1ccccc1,.,5.3
CCOc1ccccc1NC(=O)C(NCC1CCCCC1)c1ccccc1 (configuration not stated),-5.78,.
O=C(N1CCN(c2ccc(F)cc2)CC1)C12CC3CC(CC(C3)C1)C2,.,/
COc1ccccc1CN1CCNC(=O)C1CC(=O)N(C)Cc1ccon1 (configuration not stated),.,.
COC(=O)c1cn(NC(=O)c2cc(OC)cc(OC)c2)c(=O)c2ccccc12,.,.
COc1ccc(OC)c(-c2cc(C(=O)N3CCCc4ccccc43)no2)c1,.,/
Cc1csc(NC(=O)c2ccc(S(=O)(=O)N3CCN(C)CC3)cc2)n1,.,.
CC1(c2ccc(OC(F)F)cc2)NC(=O)N(/N=C/c2c(O)ccc3ccccc23)C1=O (configuration not stated),.,/
O=C(NCc1cccs1)C(=O)c1cn(CC(=O)N2CCCC2)c2ccccc12,.,.
COc1ccccc1N1CCN(C2CCCN(C(=O)c3ccnc4ccc(C)cc34)C2)CC1 (configuration not stated),.,/
COc1cc(-c2csc(NC3CCCCC3)n2)cc(OC)c1OC,.,/
Cc1c(N(C)S(=O)(=O)c2cc(C(=O)NCC3CCCO3)ccc2Cl)c(=O)n(-c2ccccc2)n1C (configuration not stated),.,.
CC(=O)Nc1ccc(NC(=O)C(C)OC(=O)c2cccc(S(=O)(=O)N3CCCC3)c2)cc1 (configuration not stated),.,/
Cc1nn(-c2ccccc2)c2c1C(c1ccc(Cl)cc1)N(c1ccccc1)C(=O)N2 (configuration not stated),-7.6,.

# From PubChem BioAssay
